# About 83,000 compounds went through this panel and 20% of them were active in at least one assay; those are over-represented in the sample as a whole.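 Cell lines were cultured in 96-well plates, exposed to a single compound concentration, and assessed for percent growth 48 hours later.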 Unmarked numbers belong to inactive results. Activity calls are given as the source filed them. How the source made its calls: active means growth percent below 10; inactive means the rest.
# Tests used:
# Assay in all cases: NCI-60 one-dose screen, 48 h (100 = growth as untreated, 0 = no growth, -100 = all killed)
# NCI-H23 lung = conditions: 10 µM unless noted
# NCI-H226 lung = conditions: 10 µM unless noted
# NCI-H322M lung = conditions: 10 µM unless noted
# HOP-62 NSCLC = conditions: 10 µM unless noted
# NCI-H460 lung = conditions: 10 µM unless noted
# HOP-92 NSCLC = conditions: 10 µM unless noted
# NCI-H522 lung = conditions: 10 µM unless noted
# A549/ATCC NSCLC = conditions: 10 µM unless noted
# 786-0 renal = conditions: 10 µM unless noted
# COLO 205 colon = conditions: 10 µM unless noted
# DU-145 prostate = conditions: 10 µM unless noted
# K-562 leukemia = conditions: 10 µM unless noted
# MALME-3M melanoma = conditions: 10 µM unless noted
# MDA-MB-231 breast = conditions: 10 µM unless noted
# RXF 393 renal = conditions: 10 µM unless noted
# SF-268 CNS = conditions: 10 µM unless noted
# SF-295 CNS = conditions: 10 µM unless noted
# SF-539 CNS = conditions: 10 µM unless noted
# UACC-257 melanoma = conditions: 10 µM
# M14 melanoma = conditions: 10 µM unless noted
Compound,growth (NCI-H23 lung),growth (NCI-H226 lung),growth (NCI-H322M lung),growth (HOP-62 NSCLC),growth (NCI-H460 lung),growth (HOP-92 NSCLC),growth (NCI-H522 lung),growth (A549/ATCC NSCLC),growth (786-0 renal),growth (COLO 205 colon),growth (DU-145 prostate),growth (K-562 leukemia),growth (MALME-3M melanoma),growth (MDA-MB-231 breast),growth (RXF 393 renal),growth (SF-268 CNS),growth (SF-295 CNS),growth (SF-539 CNS),growth (UACC-257 melanoma),growth (M14 melanoma)
COc1ccc(-c2nc3sccn3c2-c2ccnc(NCCNS(=O)(=O)c3ccc(C(F)(F)F)cc3)n2)cc1,15.5%,4.55% (active),37.1%,46.1%,15.4%,13.4%,-1.01% (active),18.9%,18.4%,0.693% (active),15.8%,6.19% (active),8.25% (active),16%,18.5%,0.178% (active),-28.5% (active),0.637% (active),13.3%,10.1%
CCCCCc1c(C)[nH]c(/C=c2\[nH]/c(=C3/C=c4ccccc4=N3)cc2OC)c1C,-42.1% (active),-16.4% (active),-8.17% (active),-56.7% (active),2.12% (active),-56.8% (active),-45.8% (active),-21.8% (active),-68.3% (active),-76.5% (active),5.25% (active),-9.81% (active),-65% (active),-80.5% (active),-46.7% (active),-38.3% (active),-60.2% (active),-67.1% (active),-42.4% (active),-81.6% (active)
COc1ccc(-c2nc3sccn3c2-c2ccnc(NCCCNS(=O)(=O)c3ccc(C)cc3)n2)cc1,26.6%,13.7%,65%,86.5%,40%,67.5%,21.4%,38.8%,43.6%,11.5%,34.1%,19.9%,54.7%,23.5%,34.6%,38.1%,21.4%,56.9%,40%,23.2%
COc1ccc(/C=C/C(=O)c2ccc(NC(=O)CN3CCN(c4cc5c(cc4F)c(=O)c(C(=O)O)cn5C4CC4)CC3)cc2)cc1,99.6%,94.8%,96.1%,98.2%,112%,90.6%,111%,96.8%,89.8%,120%,126%,104%,94.5%,96.2%,98.4%,113%,95.3%,108%,96.5%,96.9%
C=C1C(=O)O[C@H]2[C@H](O)[C@@H](C)CCC/C(C)=C/CC[C@@]3(C)O[C@@H]3C[C@@H]12,95.3%,80.9%,81%,96.3%,91.4%,58%,-17.3% (active),80.7%,93.7%,90.7%,99.4%,79.2%,72%,77.9%,53.1%,96.1%,89.4%,84.2%,56.9%,92.8%
O=C(CNc1c(Cl)cccc1Cl)Nc1ccc(-c2nc3ccccc3s2)cc1,40.9%,54.4%,94.6%,118%,91.2%,94.2%,-93.4% (active),85.7%,24.1%,87.7%,85.7%,10.5%,-50% (active),56.9%,86.6%,46.2%,97.4%,79.9%,96.5%,55.7%
COc1cc(C(=O)OCCCCCCCCCCC[P+](c2ccccc2)(c2ccccc2)c2ccccc2)ccc1O,-18.2% (active),27.9%,1.65% (active),-83.8% (active),-10.6% (active),-49.5% (active),-50.3% (active),-8.01% (active),5.62% (active),-84.1% (active),10.6%,-37.8% (active),-77.4% (active),-69.4% (active),-53.4% (active),-74.3% (active),-31.9% (active),-57.3% (active),-21.6% (active),-24.5% (active)
Cc1ccc(Oc2nc3ccccc3cc2-c2nnc(Cn3c(COc4ccccc4)nc4ccccc43)o2)cc1,66.5%,64.9%,92.3%,49.8%,94.1%,14.2%,70.2%,81.3%,62.7%,84.6%,63.5%,-3.18% (active),72.5%,47.7%,60.3%,20.6%,92%,63.3%,94.6%,45.5%
CN(C)c1ncc(-c2ccc(C(F)(F)F)cc2)c(NC2CCCCCC2)n1,58.5%,61.9%,95.4%,88.2%,55.4%,-1.97% (active),43.6%,57.5%,67.2%,50%,84.9%,28.2%,5.4% (active),83.4%,78.8%,80.8%,32.7%,97.3%,38.1%,44.5%
COc1cccc(NC(=O)c2sc3nc4c(cc3c2N)CCCC4)c1,32.3%,57.2%,38.9%,27.7%,12%,43.6%,4.31% (active),17.4%,34.3%,49.2%,13%,12.2%,17%,51.9%,7.62% (active),49.5%,35.4%,-12.8% (active),64.5%,16.6%
O=C(NNC(=S)Nc1ccccc1)c1ccccn1,73.1%,43.4%,23.3%,37.9%,21.2%,16.7%,69%,24.3%,22.6%,22.5%,42.9%,28.6%,24.2%,43.5%,35.4%,36.7%,42.1%,31.5%,18.9%,25.3%
O=c1[nH]c2ccccc2cc1-c1nnc(Cc2ccccc2)o1,74.7%,85.3%,92.3%,82.6%,92.2%,76.2%,71.2%,83.3%,58.3%,64.4%,71.1%,30.8%,55.8%,79.6%,76.1%,78.4%,99.7%,80.8%,80%,65.8%
COc1cc(C2C=C(C)N=C3SC=C(C)N32)cc(OC)c1OC (stereo not given),-27.7% (active),2.75% (active),13.6%,-62.1% (active),-39% (active),-32.4% (active),-87.1% (active),-19.2% (active),-69% (active),-75.9% (active),-26.7% (active),2.16% (active),-54% (active),-23.5% (active),-89.7% (active),-16.9% (active),-1.7% (active),-40.4% (active),-38.9% (active),-52.5% (active)
COc1cc(CNC(=O)CCSc2nc3ccccc3c(=O)n2Cc2cc(OC)c(OC)c(OC)c2)cc(OC)c1OC,51.6%,70%,60.1%,29.3%,13.7%,44.6%,10.2%,35%,56.1%,25.8%,58.1%,8.67% (active),40.9%,46%,43.6%,50.4%,36.6%,25.4%,59.1%,6.56% (active)
CC[C@H](C)[C@H]1NC(=O)[C@@H](N[C@](C)(O)[C@@H](N)CC(C)C)[C@@H](C)OC(=O)[C@H](Cc2ccc(OC)cc2)N(C)C(=O)[C@@H]2CCCN2C(=O)[C@H](CC(C)C)NC(=O)[C@@H](C)C(=O)[C@H](C(C)C)OC(=O)C[C@@H]1O,-29.6% (active),-11.1% (active),-22.4% (active),-31.1% (active),-11.8% (active),-14.1% (active),-37.7% (active),-22.7% (active),-25.5% (active),-65.1% (active),-17.5% (active),2.2% (active),-21.4% (active),-15.8% (active),-33.1% (active),-1.13% (active),-52.1% (active),-27.6% (active),-24.7% (active),-75.3% (active)

# — PubChem BioAssay (NCI)
